This passage reports Potency, activity change, negative = inhibition and outcome results from PubChem BioAssay (NCATS).

Each structure is given as a SMILES string. The source made the active and inactive calls. Entries that show only a call come without a potency. Calls follow the shape of the dose curve; as a rule, active = well fitted inhibition curve with a large enough effect; inconclusive = small, poorly fitted or top-dose-only effect; inactive = flat fitted curve, though single readings scatter.

This experiment concerns the target Luciferin 4-monooxygenase (Photinus pyralis) (UniProt P08659). The experiment in a line: Primary firefly luciferase (FLuc) qHTS assay for identification of artifact compounds. (AID 1845220). Also: nearly all actives have a fitted effect of over 60% in size. The note with it: purified firefly luciferase, luminescence, 5 min; series mostly up to 54.1 µM. The gist of the method: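 Compounds sat 15 min at room temperature with 10 uM luciferin and 10 uM ATP (pH 7.6 Tris acetate). Firefly luciferase (10 nM final) was then added, and luminescence was read 5 min later. Data normalized to no-enzyme and DMSO controls were Hill-fitted.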
For the molecule `CC(C)c1ccc2c(c1)C(O)CC1C(C)(CO)CCCC21C` (stereo not drawn), the Potency result is “inactive”.
As to `C=C1CCC2C(C)(C(=O)O)CCCC2(C)C1CC/C(C)=C\CO` (stereo not drawn), the Potency result was “inactive”.
Regarding `COc1cccc(OC)c1-c1cc(C(=O)N[C@@H](CC(C)C)C(=O)O)nn1-c1ccnc2cc(Cl)ccc12`, the Potency result was “inactive”.
As for `O=C(/C=C/c1ccccc1)O[C@@H]1[C@@H](CO)O[C@@](CO)(O[C@H]2O[C@H](CO)[C@@H](O)[C@H](O)[C@H]2O)[C@H]1O`, the Potency entry is “inactive”.
Consider `CCOC(=O)COc1ccc2c(c1)C[C@@H](NC[C@H](O)c1cccc(Cl)c1)CC2`, for which the Potency result was “inactive”.
On the same count and under the same terms, in the case of `O=C(O)CCc1c(C(=O)O)[nH]c2cc(Cl)cc(Cl)c12` it was “inactive”.
The same measure, in the same setting: in the case of `CCN=C1N[C@@H]2[C@@H](O)[C@H](O)[C@@H](CO)O[C@@H]2S1` it was “inactive”; in that of `C[C@@H]1O[C@@H](O[C@H]2[C@@H]3C=CO[C@@H](O[C@@H]4O[C@H](CO)[C@@H](O)[C@H](O)[C@H]4O)[C@@H]3[C@@]3(CO)O[C@@H]23)[C@H](OC(=O)/C=C/c2ccc(O)cc2)[C@H](O)[C@H]1O`, “inactive”.
Same read-out and setting: in the case of `CC(=O)N[C@H](Cc1c[nH]c2ccccc12)C(=O)OCc1cc(C(F)(F)F)cc(C(F)(F)F)c1` it was “inactive”.
For `CC1(C(=O)O)CCCC2(C)C3CC4C5CC3(CCC12)CC45C` (stereo not drawn), the Potency result was “inactive”.
For the molecule `CC(C)[C@@](O)(c1ccc2cc(OC(F)F)c(OC(F)F)cc2c1)c1cn[nH]n1`, the Potency entry is “inactive”.
As for `CC(C)C1(O)C=C2C(=O)CC3C(C)(C(=O)O)CCCC3(C)C2CC1` (stereo not drawn), the Potency result was “inactive”.
The same measure, in the same setting: in the case of `C=C1[C@H](OC(C)=O)[C@H]2[C@@H](OC(=O)c3ccccc3)[C@@H](C)C[C@]2(O)[C@@H](OC(C)=O)[C@H](C)/C=C/C(C)(C)C(=O)[C@H](OC(C)=O)[C@H]1OC(C)=O` it was “inactive”; in that of `CC(=O)OC1C(O)C(C)(O)C(/C=C/C(=O)O)C2(C)CCCC(C)(C)C12` (stereo not drawn), “inactive”.
As to `C/C=C(/C)C(=O)OC1CC(C)(C)CC2C3=CCC4C5(C)CCC(OC6OC(C)C(OC7OC(C(=O)O)C(O)C(OC8OC(CO)C(O)C(O)C8OC8OC(CO)C(O)C(O)C8O)C7O)C(O)C6O)C(C)(C)C5CCC4(C)C3(C)C(OC(=O)/C=C/C=C/C=C/CCC)C(OC(C)=O)C12CO` (stereo not drawn), the activity change, negative = inhibition is 1.89% [at 11.6 µM] (inactive).
In the case of `COc1cc([C@H]2OC[C@](O)(Cc3ccc(O[C@@H]4O[C@H](CO)[C@@H](O)[C@H](O)[C@H]4O)c(OC)c3)[C@@H]2CO)ccc1O`, the Potency entry is “inactive”.
As for `C[C@@H]1O[C@@H](O[C@@H]2[C@@H](O)[C@H](O[C@H]3[C@H](O[C@H]4CC[C@@]5(C)C(CC[C@]6(C)C5CC=C5[C@@H]7CC(C)(C)CC[C@]7(C(=O)O[C@@H]7O[C@H](CO)[C@@H](O)[C@H](O)[C@H]7O)CC[C@]56C)C4(C)C)O[C@H](C(=O)O)[C@@H](O)[C@@H]3O)OC[C@H]2O)[C@H](O)[C@H](O)[C@H]1O` (stereo partly drawn), the outcome is “inactive [at 11.6 µM]”.
With `CC(C)=CC[C@H]1O[C@]2(O)C([C@H]3CCC4[C@@]5(C)CC[C@H](O[C@@H]6O[C@H](CO)[C@H](O)[C@H](O[C@@H]7O[C@H](CO)[C@@H](O)[C@H](O)[C@H]7O)[C@H]6O[C@@H]6O[C@@H](C)[C@H](O)[C@@H](O)[C@H]6O)C(C)(C)C5CC[C@@]4(C)[C@]3(C)[C@H]2O)[C@@]1(C)O` (stereo partly drawn), the activity change, negative = inhibition is 0.583% [at 11.6 µM] (inactive).
In the case of `O=C(O)c1ccnc2cc(C(OCC3CCC(F)(F)CC3)c3ccccc3Cl)[nH]c12` (stereo not drawn), the Potency result was “inactive”.
In the case of `C=C(C)[C@@H]1CC[C@]2(C(=O)O)CC[C@]3(C)[C@H](CCC4[C@@]5(C)CCC(=O)C(C)(C)C5C(O)C[C@]43C)C12` (stereo partly drawn), the Potency result is “inactive”.
On the same count and under the same terms, under `CC1(C)C[C@H]2C=C(C=O)[C@]3(C(=O)O)C[C@]3(C)[C@H]2C1` stands “inactive”.
With `CC(=O)O[C@@H](C[C@@H]1C=C(C)C(=O)O1)[C@H](C)[C@H]1CCC2[C@@]3(C)CC[C@H](O[C@@H]4O[C@H](CO)[C@@H](O)[C@H](O)[C@H]4O[C@@H]4O[C@@H](C)[C@H](O)[C@@H](O)[C@H]4O)C(C)(C)C3CC[C@@]2(C)[C@@]12COC(=O)C2` (stereo partly drawn), the activity change, negative = inhibition is -7.53% [at 11.6 µM] (inactive).
`C=C1CC[C@@H]2[C@@](C)(CO[C@@H]3O[C@H](CO)[C@@H](O)[C@H](O)[C@H]3O)[C@H](O)CC[C@@]2(C)[C@@H]1CC/C(C)=C/CO[C@@H]1O[C@H](CO)[C@@H](O)[C@H](O)[C@H]1O`: the Potency result is “inactive”.
Same read-out and setting: under `COC(=O)C1=COC(O[C@@H]2O[C@H](COC(=O)/C=C/c3ccc(O)cc3)[C@@H](O)[C@H](O)[C@H]2O)C2C(CO)=CCC12` (stereo partly drawn) stands “inactive”.
Same read-out and setting: under `C[C@@H]1O[C@@H](O[C@H]2[C@H](Oc3cc(O)c(C(=O)CCc4ccc(O)cc4)c(O)c3)O[C@H](CO)[C@@H](O)[C@@H]2O)[C@H](O)[C@H](O)[C@H]1O` stands “inactive”.
On the same count and under the same terms, under `CC(=O)OC1(C)CC(O)C2(O)C=COC(OC3OC(CO)C(O)C(O)C3O)C12` (stereo not drawn) stands “inactive”; under `Cc1cn2cc(CC(=O)N3CCC4(CC3)CN(Cc3ccc(-n5nccn5)cc3Cl)C4)nc2s1`, “inactive”; under `C[C@@H]1CC[C@]2(C(=O)O)CC[C@]3(C)C(=CCC4[C@@]5(C)C[C@@H](O)[C@@H](O)C(C)(C)C5CC[C@]43C)C2[C@]1(C)O` (stereo partly drawn), “inactive”.
Turning to `CC1(C)CC(NC(=O)C(=O)Nc2ccc(Cl)cc2)CC(C)(C)N1`, the Potency entry was “inactive”.
Still for that read-out and setting: in the case of `CCC(C)/C=C(C)/C=C/C(=O)C1CCC(O)C(C)(O)C1=O` (stereo not drawn) it was “inactive”; in that of `COC(=O)C1=COC(OC2OC(CO)C(O)C(O)C2O)C2C(COC(=O)/C=C/c3ccc(O)c(O)c3)C(O)C(O)C12` (stereo not drawn), “inactive”.
For `CC1(C)O[C@H]2CC(=O)OC[C@@]23C1=C(O)C(=O)[C@]1(C)C3CC[C@@]2(C)[C@H](c3ccoc3)OC(=O)[C@H]3O[C@]321` (stereo partly drawn), the Potency entry was “inactive”.
On the same count and under the same terms, under `Cc1nc2ccccc2c(-c2ccc3c4c(ccnc24)CCO3)c1[C@H](OC(C)(C)C)C(=O)O` stands “inactive”.
In the case of `C=C1CC[C@@]2(OC1)O[C@H]1CC3C4CC=C5C[C@@H](O[C@@H]6O[C@@H](C)[C@H](O)[C@@H](O)[C@H]6O)C[C@@H](O[C@@H]6O[C@H](C)[C@H](O)[C@H](O)[C@H]6O[C@@H]6O[C@@H](C)[C@H](O)[C@@H](O)[C@H]6O)[C@]5(C)C4CC[C@]3(C)[C@H]1[C@@H]2C` (stereo partly drawn), the outcome was “inactive [at 11.6 µM]”.
On to `CC1(C)CC2C3=CCC4[C@@]5(C)CC[C@H](OC6OCC(O)C(OC7OC(CO)C(O)C(O)C7O)C6O)C(C)(C)C5CC[C@@]4(C)[C@]3(C)C[C@H](O)[C@@]2(CO)[C@H](OC(=O)c2ccccc2)C1` (stereo partly drawn), for which the activity change, negative = inhibition is -8.37% [at 11.6 µM] (inactive).
In the case of `O=C(O)c1ccncc1Nc1nn(CCN2CCC(F)(F)CC2)c2ccc(F)cc12`, the Potency result is “inactive”.
Take `COc1cc(C)c(C(=O)NC2C(C)OC(OC3CCC(C)C4C3C=C(C)C3/C(C)=C\CC/C(C)=C/C5(C)C=C(C(=O)O)C(C)CC56OC(=O)/C(=C(\O)C34C)C6=O)C(O)C2(C)O)c(O)c1` (stereo not drawn): the outcome was “inactive [at 11.6 µM]”.
With `C/C=C(/C)C(=O)OC1C2OC2C2(CO2)C2C3OC(=O)C(C)C3CCC12C` (stereo not drawn), the Potency entry is “inactive”.
